Data on 100 compounds can be found in ChEMBL document CHEMBL3988442, “University of Dundee, Small-Polar-MMV Screening Library” (2021).

Hit rate of the full screen: of about 48,000 compounds, about 13,000 (27%) showed an effect of 50% or more. The list shows a part of the results.

This test has as its system Wolbachia pipientis. The test can be described thus: Anti-Wolbachia Cell-Based Screen. The test is classed as functional. Further details: scale not given: in the data most compounds retested in dose-response had high values. The note with it: 5 µM.
In the case of `CNC(=O)[C@@H]1C[C@@H](NC(=O)c2cn(C)nc2C)CN1Cc1sccc1C`, the “Percent Effect” value is reported as 22.01%. Consider `CCc1cccc(NC(=O)NC2CCc3nc(C)nn3C2)c1` (stereo not given), for which the “Percent Effect” value is given as -9.583%. Next, `O=C(NC1CCCC1)NC1CCC(C(=O)N2CCSCC2)CC1` (stereo not given): 9.425%; `CN(C)C(C(=O)NCCS(=O)(=O)N(C)C)c1cccc(F)c1` (stereo not given): -10.76%. The same measure for `CN(CCO)Cc1nnc(C2CCN(C(=O)c3cc[nH]c3)CC2)n1C`: -143.4%; for `O=C(CCc1ccc(F)c(F)c1)N1CCCCC1Cn1cccn1` (stereo not given): 87.24%; for `COc1cccc([C@H]2CN(C(=O)c3noc4c3CCCC4)C[C@@H]2N)c1`: -1.914%. Next, `Cc1nc[nH]c1-c1nccn1CCN1CCCOC1=O`: 97.83%.

With `CC(=O)N1CCO[C@@H]2CN(Cc3ccccc3Cl)C[C@@H]2C1.O=C(O)C(F)(F)F`, the “Percent Effect” value is given as 111.8%. For `CCNC(=O)[C@@H]1C[C@H](N)CN1C1CCN(c2ccccc2OC)CC1`, the “Percent Effect” value was -4.243%.

Turning to `CC(=O)c1ccc(C(=O)N2CCCCC2c2nc[nH]n2)cc1` (stereo not given), the “Percent Effect” value is on record as -8.755%. The same measure for `CN(Cc1ccsc1)C(=O)CN1CCCCC1Cn1cccn1` (stereo not given): -3.818%; for `CCCN(Cc1cnn(C)c1)CC1CCCN(S(C)(=O)=O)C1` (stereo not given): -6.058%. Next, `Cc1cnn(CC2CN(Cc3nnc(C4CC4)o3)CCO2)c1` (stereo not given): -1.438%. On to `Cc1cccc2c1OCCCC2NCc1nnc2n1CCCCC2` (stereo not given), for which the “Percent Effect” value turned out to be -7.858%.

As for `N#CCSCCCN1CCCC(C(=O)N2CCCCCC2)C1` (stereo not given), the “Percent Effect” value is recorded as 8.122%. Next, `O=C(CCc1ccc(Br)cc1)NCCc1nnc[nH]1`: 7.079%; `O=C(c1cnccn1)N1CCN2C[C@H](OCc3ccccn3)C[C@H]2C1`: 1.808%. The same measure for `CNC(=O)CN1CCC(CN(C)CCSc2ccccc2)CC1`: 112.7%; for `Cn1ccc(C(=O)N2CCC(Cc3cccc4ncccc34)C2)n1` (stereo not given): 142.2%. On to `Cc1ccc(C)c(OCC(O)Cn2ncc3cnn(C)c(=O)c32)c1` (stereo not given), for which the “Percent Effect” value was -5.252%. As for `CC(C)c1cc(C(=O)N2CCN(Cc3ccc(C#N)cc3)CC2)n[nH]1`, the “Percent Effect” value amounted to 1.28%. The same measure for `Cn1ccc(C(=O)NC2CCC23CCN(Cc2nccs2)CC3)c1` (stereo not given): 125.2%. In the case of `COc1ccccc1OCCNc1snc(Cl)c1C#N`, the “Percent Effect” value is -4.663%.

Regarding `O=C(O)c1ccc2c(c1)C1(CCCCC1)CN2C(=O)c1ccnnc1`, the “Percent Effect” value is reported as -1.269%. As for `Cc1cc2cc(C(=O)N3CC[C@H](O)[C@]4(CCCO4)C3)ccc2o1`, the “Percent Effect” value is on record as 1.113%. Consider `N#Cc1ccccc1C(=O)N1C[C@@H](CN2CCCCCC2)[C@@H](CO)C1`, for which the “Percent Effect” value is listed as -2.218%.

Take `O=C(O)C(F)(F)F.O=S(=O)(c1ccccc1)N1C[C@@H]2COC[C@]2(CN2CCOCC2)C1`: the “Percent Effect” value is listed as 14.04%. The same measure for `CC(C)c1ccc(OCCNC(=O)c2ccoc2)cc1`: 6.267%; for `O=C1CC(NCc2ccc(OC(F)F)cc2)CN1Cc1cccc(F)c1` (stereo not given): 2.286%; for `Cc1cccc(N2CCOCC3(C2)CN(c2cncnc2)C(=O)CO3)n1` (stereo not given): 105.8%. The same measure for `Cc1n[nH]c(C)c1CCC(=O)NC1CCCN(c2ccccc2F)C1` (stereo not given): -4.293%; for `CC(C)C(Sc1nnnn1C1CC1)C(=O)NCc1ccccc1` (stereo not given): 90.27%. Next, `CC(=O)c1cccc(NC(=O)CN2CCCC(C3OCCO3)C2)c1` (stereo not given): 1.142%; `O=C(c1cccc2c1OCCO2)N1CCCC1Cn1cccn1` (stereo not given): 5.303%; `CCc1nc(C)c(CN2CCOC(Cc3cccc4ccccc34)C2)[nH]1` (stereo not given): 10.02%. Consider `Cc1nn(C)c(N2CCOCC2)c1CNCc1ccccc1CO`, for which the “Percent Effect” value came out at 115.8%. In the case of `COCCn1ccnc1C1CCCN(C(=O)CSCC2CC2)C1` (stereo not given), the “Percent Effect” value is listed as -1.205%. Next, `NCC1CN(c2nc(-c3cccnc3)nc3c2CCNCC3)CCO1` (stereo not given): -59.49%; `O=C(c1cnco1)N1CCC(Cc2ccc3ncccc3c2)CC1`: 111%. For `CC1CCCCN1C(=O)CN1CCN(c2ccc3nncn3n2)CC1` (stereo not given), the “Percent Effect” value was -2.497%. Turning to `CCn1cc(NC(=O)NCc2ccc(CO)c(F)c2)cn1`, the “Percent Effect” value was 112.4%. Next, `CCn1nc(C)c(CCNC(=O)c2cccc(NCC(=O)O)c2)c1C`: -5.115%. The same measure for `N#Cc1ccc(C(=O)N2CCC(c3ncc[nH]3)CC2)cn1`: 118.6%; for `OC1CCCN(Cc2ccc(F)c3cccnc23)C1` (stereo not given): 11.38%; for `CCS(=O)(=O)N1Cc2nccn2CC(Cn2nc(C)nc2C)C1` (stereo not given): 6.553%. In the case of `CNC(=O)NC(=O)C(NCc1ccccc1)c1ccccc1` (stereo not given), the “Percent Effect” value is 7.195%.

Turning to `CCc1cnc(CN2CCOC(c3nc(C)n[nH]3)C2)o1` (stereo not given), the “Percent Effect” value was -1.85%. Consider `COc1ccc(OC)c(-n2cnnc2C)c1`, for which the “Percent Effect” value is recorded as -0.7087%.

With `O=C(c1n[nH]c2ccccc12)N1CCCC1c1noc(C2CC2)n1` (stereo not given), the “Percent Effect” value is on record as -5.823%. Turning to `Cc1nc(C)c(CN2CCOC(CNc3cccnn3)C2)s1` (stereo not given), the “Percent Effect” value is 87.52%.

As for `Cc1cnn(CC2CCCN2C(=O)CCc2c(C)nc(C)[nH]c2=O)c1` (stereo not given), the “Percent Effect” value was 112.3%. The same measure for `CC(C)(C)c1noc(CCCC(=O)N2CCNC(=O)CC2)n1`: -18.62%; for `NC(=O)CN1CCN(CC2CC2)c2ccccc21`: -6.284%. Next, `Cn1ccnc1CN1CCN(c2ccc(C#N)cn2)CC1`: -0.9775%; `CCOc1ccc(-c2nc(C(=O)NCC3CCOC3)cs2)cc1` (stereo not given): 120.1%. Next, `NC(=O)CN(C(=O)c1cccc(C(F)(F)F)c1)C1CCCC1`: -15.86%; `CC(Cn1ccnc1)NC(=O)N1CCN(Cc2cccs2)CC1` (stereo not given): 97.63%; `O=c1[nH][nH]cc1-c1ccnc(NCCc2ccc(F)cc2)n1`: 99.64%.

In the case of `CC(=O)N1CCCN(Cc2nnc(C(C)(C)C)o2)CC1`, the “Percent Effect” value is -4.735%.

In the case of `O=C(CC1Cn2ncnc2NC1=O)Nc1ccccc1` (stereo not given), the “Percent Effect” value is listed as 119.2%. The same measure for `CN(C)CCOCc1nnc2n1CCN(Cc1ccc(F)cc1)CC2.O=C(O)C(F)(F)F.O=C(O)C(F)(F)F`: 109.9%. Next, `Cc1ccc(C)c(OCCN(C)C(=O)C2CCCN2C(N)=O)c1C` (stereo not given): -6.745%.

In the case of `O=C(c1ccoc1)N1CCCCC1c1nc[nH]n1` (stereo not given), the “Percent Effect” value was 11.28%. The same measure for `CC1CN(Cc2cnn(C)c2)CCN1c1ccc2nncn2n1` (stereo not given): 114.2%.

For the compound `COc1cccc(OCC(=O)N2CCC3(CC2)[C@H](O)C[C@@H]3OC)c1`, the “Percent Effect” value is 6.956%.

Regarding `CC(C)CN1CCC(c2nc3c([nH]2)CC(C)(C)CNC3=O)C1` (stereo not given), the “Percent Effect” value was -15.84%. The same measure for `CC(C)C1=NOC2(CCN(S(C)(=O)=O)CC2)C1`: 106.9%; for `CC(C)C1=NOC2(CCN(C(=O)C3CCCC3)CC2)C1`: 98.86%. With `NC(=O)C(NC(=O)COC1CCCCC1)c1ccccc1` (stereo not given), the “Percent Effect” value is reported as -9.016%. Next, `COc1ccccc1C1CNC(=O)c2nc(-c3ncc[nH]3)[nH]c2C1` (stereo not given): -17.95%; `COc1ccc(CN2CCN(c3ncc(Cl)cn3)CC2)cc1`: -2.887%; `CCOc1ccc(-c2nc(CN(C)Cc3c(C)noc3C)cs2)cc1`: -23.12%. The same measure for `O=S(=O)(c1ccccc1)N1CCOC(Cn2ccnc2)C1` (stereo not given): 143.1%; for `O=S(=O)(CCCc1ccccc1)Cc1nnnn1C1CC1`: -8.499%.

Regarding `O=C(CCC1CCCO1)NCc1ccc(Br)cc1F` (stereo not given), the “Percent Effect” value was determined as 24.29%. Next, `Cc1occc1C(=O)NCC(=O)N1CCC(COc2ccccc2)CC1`: 1.262%. As for `Cc1nc(CCN)cc(N2CCC(O)(c3ccccc3)C2)n1` (stereo not given), the “Percent Effect” value is -17.84%. Turning to `O=C(c1ccc(C2CCCN2)s1)N1CCN(C(=O)N2CCOCC2)CC1` (stereo not given), the “Percent Effect” value was determined as 14.1%. The same measure for `CCC(CO)N(Cc1ccco1)Cc1c(C)nn(C)c1Cl` (stereo not given): 113.8%; for `CCN1CCc2[nH]cnc2C12CCN(c1ccc(Cl)c(C(=O)O)n1)CC2`: -7.204%. Next, `Cc1ccc(CN2CC[C@H]3[C@H]2CCN3S(=O)(=O)C2CC2)s1.O=C(O)C(F)(F)F`: -4.175%; `COCC1CN(C(=O)CC2Cc3ccccc3C2)Cc2c1cnn2C` (stereo not given): -1.669%; `Cc1cc(C2CCCN(C(=O)c3cnccn3)C2)ccn1` (stereo not given): -6.489%. The same measure for `CC(=O)c1cc(CC(=O)NCc2c(F)cccc2F)cs1`: -9.682%; for `CC(=O)Nc1ccc(S(=O)(=O)N2CCOC(Cn3ccnc3)C2)cc1` (stereo not given): 127.1%. In the case of `CSc1ccc(C(=O)N(c2ccc(F)cn2)C2CCOCC2)o1`, the “Percent Effect” value is on record as 4.022%. The same measure for `Cc1ccc(F)cc1-n1c(COC(C)C)n[nH]c1=O`: 6.19%; for `Cc1ccc(-c2ncc(C(=O)N3CCCC(CCN)C3)c(O)n2)cc1` (stereo not given): 0.928%.

As for `Cc1ccc(NC2CCN(C(=O)CCc3ccccc3)CC2)nn1`, the “Percent Effect” value came out at 109.9%.

For the compound `O=S(=O)(c1cccc(F)c1)N1CCCCC1c1ccn[nH]1` (stereo not given), the “Percent Effect” value is reported as 127.9%.

For `COc1cc(C(C)NCc2ncccc2C)ccc1SC(F)F` (stereo not given), the “Percent Effect” value is -24.97%. Next, `CN(C)C1CCCN(C(=O)NCCNC(=O)C2CCCC2)C1` (stereo not given): 2.147%. Next, `COc1cc2c(cc1CNCc1ccnc(-n3cccn3)c1)OC(C)C2.Cl` (stereo not given): -0.5391%. The same measure for `Cc1cnn(CCCNC(=O)C2CCCCN2Cc2ccncc2)c1` (stereo not given): -11.5%.

`CC(C)N1CCC(c2n[nH]cc2S(C)(=O)=O)CC1`: the “Percent Effect” value is listed as 115.7%. Next, `CCN(CC)CCn1cnc(-c2ccccc2)c1-c1cnc(C)s1`: -4.484%; `CC(=O)NC(C)CC(=O)NCc1cccnc1Oc1ccccc1C` (stereo not given): -2.321%; `CC(C)c1noc(C2CCCN2S(=O)(=O)N2CCCCCC2)n1` (stereo not given): 33.89%. Next, `Cc1ccsc1C(=O)N1CCC(Nc2cccnc2)CC1`: 82.28%.
